Assay [1] concerns the target Furin (Homo sapiens) (UniProt P09958). Description: Furin counterscreen qHTS for Zika virus inhibitors (AID 1347149).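 Also: purified recombinant full-length human furin enzyme at 5 nM; fluorescence gain from furin cutting a BOC-RVRR-AMC peptide substrate over 15 min; top concentration of the series differs between compounds; nearly all actives have a fitted effect of over 70% in size.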 The conditions noted are these: furin enzymatic counterscreen, fluorogenic substrate; series mostly up to 114 µM. The procedure, abridged: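 Counterscreen measures cleavage of 2 microM BOC-RVRR-AMC, below its ~15 microM Km, by 5 nM full-length human furin at pH 7.0 after a 15-min compound preincubation. Inhibition derives from the 15-min fluorescence increase at 37C.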

Assay [2] concerns Zika virus NS2B-NS3 protease (linked construct). Briefly: Confirmatory screen NINDS AMC qHTS for Zika virus inhibitors (AID 1347152).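 Also: AMC fluorescence gain from cleaved Bz-Nle-KRR-AMC substrate over 15 min; top concentration of the series differs between compounds; nearly all actives have a fitted effect of over 70% in size.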 The conditions noted are these: Purified linked NS2B-NS3, AMC substrate fluorescence; series mostly up to 56.6 µM. The procedure, abridged:
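Purified NS2B-NS3 protease with NS2B hydrophilic domain linked to NS3 protease domain by flexible linker, 1 nM final in 10 mM Tris-HCl pH 8.0, 0.01% Tween 20. Compounds preincubated 15 min, room temperature; Bz-Nle-KRR-AMC 10 microM (Km 18.3 µM); 15-min fluorescence change, 4-parameter Hill fit.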
In general terms: qHTS replaces the single test concentration by a dilution series.

For assay [3], the system named is Zika virus NS2B-NS3 protease (unlinked complex). Description: Confirmatory screen GU AMC qHTS for Zika virus inhibitors (AID 1347153). Also: nearly all actives have a fitted effect of over 70% in size. The conditions noted are these: Recombinant NS2B-NS3 protease, AMC substrate fluorescence; series mostly up to 57.1 µM. The procedure, abridged:
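Compounds were preincubated 15 min at room temperature with 25 nM noncovalent NS2B-NS3 protease at pH 8.0; AMC substrate added at 10 microM and 15-min fluorescence gain (340/450 nm) converted to percent inhibition, fitted 4-parameter.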

For assay [4], the target named is N-terminal Xaa-Pro-Lys N-methyltransferase 1 (Homo sapiens) (UniProt Q9BV86). Description: qHTS Assay for Inhibitors of N-terminal methyltransferase 1 (NTMT1): LOPAC validation of the NTMT1 SAHH-coupled ThioGlo3 Assay (AID 1347143).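 Also: SAH from peptide methylation measured as thiol fluorescence via SAHH coupling and ThioGlo3; nearly all actives have a fitted effect of over 70% in size.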 The conditions noted are these: recombinant NTMT1, SAHH-coupled ThioGlo3 fluorescence; series mostly up to 114 µM. The procedure, abridged:
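Steps: dispense 125nM NTMT1; pin-transfer test compounds at several concentrations, with 1uM RCC1-6 peptide as control; incubate 1 min; start with reagent holding 100uM SAM, 10uM SAHH, 15uM ThioGlo3; read at 0 and 30 min.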

The subject of assay [5] is Zika virus NS2B-NS3 protease (unlinked). Briefly: Optimization of GU AMC qHTS for Zika virus inhibitors: Unlinked NS2B-NS3 protease assay (AID 1347151). Also: nearly all actives have a fitted effect of over 80% in size. The conditions noted are these: recombinant ZIKV NS2B-NS3 protease, fluorogenic AMC substrate; series mostly up to 52.5 µM. The procedure, abridged:
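Noncovalent complex of NS2B hydrophilic domain and NS3 protease domain, 25 nM final, in 10 mM Tris-HCl pH 8.0, 0.01% Tween 20. AMC fluorescence change over 15 min at room temperature was fitted to a 4-parameter Hill equation.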

The test system of assay [6] is Zika virus NS2B-NS3 protease. Description: Primary screen GU AMC qHTS for Zika virus inhibitors (AID 1347154). Also: nearly all actives have a fitted effect of over 70% in size. The conditions noted are these: Zika NS2B-NS3 unlinked protease, AMC fluorogenic substrate; series mostly up to 54.1 µM. The procedure, abridged:
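Unlinked Zika NS2B hydrophilic domain–NS3 protease complex at 25 nM in 10 mM Tris-HCl pH 8.0, 0.01% Tween 20, with an AMC peptide substrate. Fluorescence change (340/450 nm) over 15 min at room temperature, normalized to controls, fitted to 4-parameter Hill.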

Assay [7] in a line: Confirmatory screen GU Rhodamine qHTS for Zika virus inhibitors qHTS (AID 1347157). Also: nearly all actives have a fitted effect of over 70% in size. The conditions noted are these: purified enzyme assay, Rhodamine110 substrate fluorescence, 15 min; series mostly up to 22 µM. The procedure, abridged:
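Compounds, tested up to 114 microM, were incubated for 15 minutes with 25 nM unlinked NS2B-NS3 protease at pH 8.0. Cleavage of 1.5 microM Rhodamine110 substrate was then followed by fluorescence for 15 minutes.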

The values that follow come from PubChem BioAssay (NCATS).

Results filed as inconclusive are left out. Entries that show only a call come without a potency. Values without a mark were called inactive. Calls of active or inactive are those of the source. Calls follow the shape of the dose curve; as a rule, active = well fitted curve in the direction sought with a large enough effect; inconclusive = small, poorly fitted or top-dose-only effect, or another doubt; inactive = no such curve, though single readings can be large; an effect the other way counts as inactive or inconclusive.

Furin (Homo sapiens), sequence (P09958 whole entry, looked up): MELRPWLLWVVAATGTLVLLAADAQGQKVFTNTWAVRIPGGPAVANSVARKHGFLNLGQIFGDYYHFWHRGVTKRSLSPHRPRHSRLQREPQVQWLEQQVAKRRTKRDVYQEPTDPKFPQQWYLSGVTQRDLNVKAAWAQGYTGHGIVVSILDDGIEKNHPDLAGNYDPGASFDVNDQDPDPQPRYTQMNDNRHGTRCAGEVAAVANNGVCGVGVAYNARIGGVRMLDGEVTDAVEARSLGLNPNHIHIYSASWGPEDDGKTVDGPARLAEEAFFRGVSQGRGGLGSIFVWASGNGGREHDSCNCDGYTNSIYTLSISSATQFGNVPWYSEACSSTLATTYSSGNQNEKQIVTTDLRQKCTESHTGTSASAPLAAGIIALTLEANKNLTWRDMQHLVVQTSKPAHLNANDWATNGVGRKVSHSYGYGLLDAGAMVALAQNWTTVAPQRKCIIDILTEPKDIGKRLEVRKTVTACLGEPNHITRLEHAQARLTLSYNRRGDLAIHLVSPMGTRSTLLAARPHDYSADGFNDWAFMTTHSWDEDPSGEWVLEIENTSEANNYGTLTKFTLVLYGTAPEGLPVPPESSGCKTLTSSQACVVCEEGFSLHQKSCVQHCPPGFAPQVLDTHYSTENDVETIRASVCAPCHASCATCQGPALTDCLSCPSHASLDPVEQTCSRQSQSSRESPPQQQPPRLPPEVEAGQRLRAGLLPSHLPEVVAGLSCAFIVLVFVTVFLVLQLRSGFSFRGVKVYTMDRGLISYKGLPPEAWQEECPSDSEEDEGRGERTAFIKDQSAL
N-terminal Xaa-Pro-Lys N-methyltransferase 1 (Homo sapiens), sequence (Q9BV86 whole entry, looked up): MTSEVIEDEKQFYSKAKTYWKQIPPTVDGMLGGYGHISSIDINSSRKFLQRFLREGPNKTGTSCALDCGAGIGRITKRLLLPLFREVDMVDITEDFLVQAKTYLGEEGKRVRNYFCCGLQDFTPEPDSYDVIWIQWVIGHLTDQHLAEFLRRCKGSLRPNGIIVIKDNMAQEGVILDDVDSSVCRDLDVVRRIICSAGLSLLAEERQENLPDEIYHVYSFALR

For `N[C@@H](Cc1cc(I)c(O)c(I)c1)C(=O)O`, the Potency result in assay [1], in assay [2] and in assay [3] was “inactive” each time. With `Cn1cnc2c(NCc3ccccc3)nc(NCCO)nc21`, the Potency entry in assay [4], in assay [5] and in assay [6] was “inactive” in each case. Take `C[C@H](CN1CCCC1)C(=O)c1ccc(C(F)(F)F)cc1`: the Potency entry in assay [6] was “inactive”. Take `CSCC[C@H](NC(=O)[C@H](Cc1c[nH]c2ccccc12)NC(=O)CCNC(=O)OC(C)(C)C)C(=O)N[C@@H](CC(=O)O)C(=O)N[C@@H](Cc1ccccc1)C(N)=O`: the Potency result in assay [6] is “inactive”. Same read-out and setting: in the case of `CCN1CCN(c2cc(-c3ccc(F)cc3)c3c(n2)CCCCCC3)CC1` it was “inactive”; in that of `OC[C@]1(O)OC[C@@H](O)[C@H](O)[C@@H]1O`, “inactive”. For `O=C(CCCCC(=O)Nc1c(I)cc(I)c(C(=O)O)c1I)Nc1c(I)cc(I)c(C(=O)O)c1I`, the activity change, negative = inhibition in assay [1] was 9.18% [at 18.8 µM]. The Potency entry in assay [6] and in assay [7] was “inactive” each time.
